# Test results as given in PubChem BioAssay (NCI).
# The panel holds about 83,000 compounds, 20% with a hit somewhere; the sample as a whole holds those more often.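 Treatment: one concentration, 48 hours, 96-well format. Scoring: percent growth, with anything below 10 considered active.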 Values without a mark were called inactive. Calls of active or inactive are those of the source.
# Experiments:
# Assay in all cases: NCI-60 one-dose screen, 48 h (100 = growth as untreated, 0 = no growth, -100 = all killed)
# Settings in all cases: 10 µM unless noted
# HCT-15 colon = system: HCT-15 colon
# HT29 colon = system: HT29 colon
# SNB-75 CNS = system: SNB-75 CNS
# SNB-19 CNS = system: SNB-19 CNS
# U251 CNS = system: U251 CNS
# PC-3 prostate = system: PC-3 prostate
# SK-MEL-5 melanoma = system: SK-MEL-5 melanoma
# UACC-62 melanoma = system: UACC-62 melanoma
# LOX IMVI melanoma = system: LOX IMVI melanoma
# SK-MEL-28 melanoma = system: SK-MEL-28 melanoma
SMILES,growth (HCT-15 colon),growth (HT29 colon),growth (SNB-75 CNS),growth (SNB-19 CNS),growth (U251 CNS),growth (PC-3 prostate),growth (SK-MEL-5 melanoma),growth (UACC-62 melanoma),growth (LOX IMVI melanoma),growth (SK-MEL-28 melanoma)
Cc1c(CN(C)C)cc(C(C)C)cc1C(C)C,113%,86.4%,96.7%,102%,100%,109%,104%,106%,98.7%,107%
N=C(N)N=Nc1ccc(NN=C(N)N)c2ccccc12,110%,99.3%,73.1%,51.7%,35.5%,87.8%,138%,102%,103%,113%
COc1ccc(/C=C/C(=O)/C=C/c2cc3ccccc3[nH]c2=O)cc1,75.3%,3.66% (active),61.6%,79.6%,13.7%,52.4%,86.7%,53.5%,-21% (active),79.6%
O=C(CN1CCN(c2cccc(Cl)c2)CC1)N1CCN(c2nnc(-c3ccc(Cl)cc3)c(-c3ccc(Cl)cc3)n2)CC1,52.9%,59.3%,97.6%,77.6%,71.7%,25.4%,61.6%,71.4%,71.5%,93.8%
CC(O)CCC(C)[N+](=O)[O-] (stereo not given),102%,113%,83.3%,99.9%,99.2%,102%,102%,95.4%,100%,98.3%
NCCCOc1cc2ccccc2cc1C(=O)Nc1ccc(Cl)cc1OC(=O)c1cc2ccccc2cc1OCCCN,-82.2% (active),-94.9% (active),-86.5% (active),-61.5% (active),-93.6% (active),-93% (active),-96.1% (active),-71.1% (active),-86.7% (active),-89.3% (active)
N#CCc1ncc(-c2ccc(C(F)(F)F)cc2)c(NC2CCCCCC2)n1,22.1% [100 µM],14% [100 µM],52.5% [100 µM],45.2% [100 µM],22.4% [100 µM],-3.13% [100 µM] (active),22.9% [100 µM],42.1% [100 µM],25% [100 µM],65.8% [100 µM]
N#CCCCCCCCCCCC#N,99.4%,95.7%,103%,109%,105%,95.8%,110%,101%,99.4%,111%
CSC1=Nc2c(c(C)c(-c3ccccc3)n2CCCCl)C2=NC(=O)CN12,64.9%,23.5%,21.2%,81.2%,51.6%,68.9%,50.7%,36.7%,49.8%,55.9%
CC(=O)Nc1ccc(C(=O)/C=C/c2ccc(N(C)C)cc2)cc1,94.1%,91.3%,99.7%,109%,93.9%,94.6%,98.7%,102%,96.1%,108%
BrCCCOc1ccc(Oc2ccc(OCCCBr)cc2)cc1,93.3%,107%,86.6%,92.5%,88.1%,101%,97%,94.5%,50.5%,99%
COc1ccc(-c2nnc(SCC(=O)Nc3ccc(C(=O)/C=C/c4cc(OC)c(OC)c(OC)c4)cc3)n2-c2ccccc2)cc1OC,8.91% [100 µM] (active),3.6% [100 µM] (active),-22% [100 µM] (active),-19.9% [100 µM] (active),-96.9% [100 µM] (active),10.9% [100 µM],-14.6% [100 µM] (active),-42.9% [100 µM] (active),-88.5% [100 µM] (active),18.3% [100 µM]
CCOC(=O)C1=NN(c2ccccc2)C2=NC(=O)/C(=C\c3cn(-c4ccccc4)nc3-c3cc4ccccc4o3)C(=O)N12,101%,98%,94.7%,89.5%,99.4%,88.2%,94.3%,82.3%,95.9%,110%
CCCNC(=O)Oc1ccc(/C(=C(/C)Cc2ccc(OC)cc2)c2ccc(OCCN3CCCC3)cc2)cc1,16.9%,0.741% (active),48.2%,78.6%,48.6%,56.4%,11.7%,52.5%,48.4%,55.8%
Brc1ccc(-c2nc3ccccc3s2)cc1,91.6%,107%,80.6%,94.9%,96.1%,83.6%,94.4%,89.1%,89.5%,109%
COC(=O)c1ccc2[nH]c(O)c(C(=Nc3ccc(N(C)C(=O)CN4CCN(C)CC4)cc3)c3ccc(OC)cc3)c2c1,10.4%,20%,6.7% (active),32.4%,19%,28.7%,28.5%,39.2%,16.1%,32.8%
O=C1/C(=C/c2ccc(Cl)cc2)CCC/C1=C\c1ccc(Cl)cc1,80.9%,6.8% (active),90.1%,92.5%,14.7%,90.8%,84.6%,80.5%,-67.7% (active),110%
CCOc1ccccc1/C=N\N=C(N/N=C/c1ccccc1OCC)N/N=C/c1ccccc1OCC,13.5%,-1.15% (active),22.3%,21.7%,13.4%,3.92% (active),-52.6% (active),16.1%,8.71% (active),30.7%
C=CCSc1nnc(COc2ccc3c(C)c(Cc4ccccc4)c(=O)oc3c2C)o1,104%,98.3%,89.1%,93.4%,99%,93.2%,101%,92.4%,97.6%,117%
CCC(C)C1NC(=O)C(CC(C)C)NC(=O)C(C)NC(=O)C(C(C)C)NC(=O)C(CCCCN)NC(=O)C(CC(C)C)NC(=O)C(C(C)C)NC(=O)[C@H](C)NC(=O)C(C(C)CC)NC(=O)C(CCCN=C(N)N)NC(=O)C(CCCCN)NC(=O)C(CCCN=C(N)N)NC(=O)C(CCCCN)NC(=O)C([C@H](C)CC)NC(=O)C(CCCCN)NC1=O (stereo not given in full),26.7%,3.41% (active),28.8%,17.4%,3.51% (active),-4.78% (active),1.67% (active),21.3%,35.4%,41.3%
O=Nc1ccc(O)c2ccccc12,23.6%,1.37% (active),-64.5% (active),57.8%,-14% (active),-10.5% (active),-97.4% (active),15.8%,-1.33% (active),13.3%
COc1cc(OC)c2c(=O)cc(-c3ccccc3)oc2c1,105%,97.1%,91.8%,94.3%,92.2%,81.1%,95.9%,77.7%,97.5%,106%
Oc1ccc2ccccc2c1/C=N\Nc1ccccn1,28.7%,111%,-7.53% (active),27.8%,21.3%,45.1%,13.3%,0.907% (active),-4.69% (active),38.9%
COC(=O)[C@H](Cc1cn(C)cn1)NC(=O)[C@H](CC(=O)OCc1ccccc1)NC(=O)Nc1cc(C(F)(F)F)cc(C(F)(F)F)c1,-82.2% [100 µM] (active),-85.2% [100 µM] (active),-98.6% [100 µM] (active),-93% [100 µM] (active),-96.5% [100 µM] (active),-94.1% [100 µM] (active),-97.3% [100 µM] (active),-98.3% [100 µM] (active),-85.3% [100 µM] (active),-95.6% [100 µM] (active)
Cc1sc(NC(=O)c2ccc(C(C)(C)C)cc2)c(C(=O)O)c1C,45.9%,82%,85.5%,51%,17%,53.7%,73.3%,98.4%,68.9%,110%
CCCCN(CCCC)CC(O)CN(CC)CC (stereo not given),104%,88%,87.3%,105%,102%,97.7%,96.2%,105%,96.1%,109%
